Bioassay records from PubChem.
TRHR enhancer: allosteric enhancers of human TRH receptor. TRHR cells, fluo-8 calcium fluorescence, EC20 TRH enhancement. enhancement, % at 2 µM. 360,000 compounds, 0.66% hits; in the data active means enhancement above about 30%
Target sequence (P34981 whole entry, looked up): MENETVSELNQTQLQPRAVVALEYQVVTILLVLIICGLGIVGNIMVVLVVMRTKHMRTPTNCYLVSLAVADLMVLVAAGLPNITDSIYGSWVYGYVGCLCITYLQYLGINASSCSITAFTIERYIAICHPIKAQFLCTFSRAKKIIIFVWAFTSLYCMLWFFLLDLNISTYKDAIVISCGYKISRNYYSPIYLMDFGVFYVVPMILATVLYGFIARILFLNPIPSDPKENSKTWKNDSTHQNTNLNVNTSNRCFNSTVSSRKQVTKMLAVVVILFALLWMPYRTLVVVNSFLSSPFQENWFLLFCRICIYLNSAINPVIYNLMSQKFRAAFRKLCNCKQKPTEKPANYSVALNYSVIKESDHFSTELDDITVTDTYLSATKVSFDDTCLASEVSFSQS
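Enhancer read-out: after compound pinning and an initial kinetic agonist-mode read, an EC20 of TRH (10 nM final) was injected and fluo-8 calcium signal (Ex 480/Em 530) followed at 1 s/cycle for 100 cycles in TRHR-expressing cells.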
D1 PAM: enhances dopamine response at the human D1 receptor. HEK293 TREx D1 cells, calcium flux, dopamine EC20 potentiation. P21728. potentiation, % at 10 µM. 360,000 compounds, 0.036% hits; in the data active means potentiation above about 30%
D1 agonist: agonists of human D1 dopamine receptor; AID 504660; 360,000 compounds, 1% hits; activation, % at 2 µM; HEK293 T-REx D1 cells, calcium flux, agonist mode; P21728
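Agonism was scored from calcium flux recorded over 180 s (1 read/s) after pintool compound addition, following a 10-cycle baseline. Cells were inducible force-coupled HEK293 TREx D1, plated overnight at 30 C and loaded with no-wash calcium dye.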
D1 antagonist: antagonists of human D1 dopamine receptor. P21728. HEK293 TREx D1 cells, calcium flux, dopamine EC80; hits give low values. activity change, negative = inhibition, % at 10 µM. 360,000 compounds, 3.2% hits. AID 504652; in the data active means activity change below about -30%
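Antagonism measured as reduced calcium response to an EC80 dopamine addition following 180 s compound pre-read; cells were inducible HEK293 Trex D1 plated overnight at 30 C, read kinetically at 1 cycle/sec.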
TRHR ag: TRH receptor (human) agonism. TRHR cells, calcium flux fluo-8, FDSS agonist mode. activation, % at 2 µM. 360,000 compounds, 0.18% hits
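In this calcium-flux screen, cells bearing human TRHR are dye-loaded with fluo-8, baselined for 10 cycles, then exposed to library compounds; positive kinetic calcium responses during the agonist phase mark hits, with TRH as control.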
Of the large screens only hits and unclear results are named; the others gave an inactive call. Rows were chosen to be rich in hits. Some 4.7% of all compounds tested hit in one or more screens of this group. Unless noted, no stated cut-off is given here; in the data, active means activation above about 30%; inactive means the rest.

CNS(=O)(=O)c1ccc(NC(=O)Nc2cccc(F)c2)cc1	D1 antagonist -49.5
CN(C)c1ccc(NC(=O)Cn2cc(S(=O)(=O)Cc3ccccc3Cl)c3ccccc32)cc1	none
COc1ccc(C(=O)N=C2SC3CS(=O)(=O)CC3N2Cc2ccc(OC)c(OC)c2)cc1 (stereo not given)	none
Cc1ccc(CCNC(=O)c2ccc3c(c2)c(C)c(C)n3Cc2ccccc2)cc1	none
O=C(COC(=O)Cc1c[nH]c2ccccc12)Nc1ccccc1	D1 antagonist -34
COc1ccc(CCNC(=O)c2ccc3c(c2)N(Cc2ccccc2Cl)C(=O)c2ccccc2S3)cc1OC	none
Cc1ccc(NC(=O)Cn2c(=O)n(CC3CCC(C(=O)NC(C)C)CC3)c(=O)c3sccc32)cc1 (stereo not given)	D1 antagonist -44.1
CSc1nc2c(sc3ccccc32)c(=O)n1Cc1ccc(C)cc1	none
CCCn1c(=O)c(C(=O)NNC(=O)c2ccc(Cl)cc2Cl)c(O)c2ccccc21	D1 agonist 41
Cc1cc(CNC(=O)CC2C(=O)NCCN2CC(C)(C)C)nn1C (stereo not given)	D1 antagonist -39
COc1ccc(OC)c(NC(=O)c2c(N3CCCC3=O)c3cc(OC)ccc3n2C)c1	none
O=C(NC(=S)Nc1ccc(N2CCOCC2)c(Cl)c1)c1sc2ccccc2c1Cl	D1 antagonist -31.4
Cc1ccc(Oc2ccc(S(=O)(=O)Nc3ccc(C(=O)O)cc3)cc2)cc1	D1 antagonist -42
CC(=O)c1cccc(NC(=O)CSCc2ccc(Br)cc2)c1	D1 antagonist -32.9
CC(C)c1ccccc1NC(=O)CNCCc1ccc(C(F)(F)F)cc1	D1 agonist 36
O=C(NCc1nnc(SCC(=O)N2CCC(Cc3ccccc3)CC2)o1)c1ccccc1F	D1 agonist 33
CC(C)(C)NC(=O)CN(C(=O)CN1C(=O)C(=O)c2ccccc21)C(C)(C)C	none
CC(=O)Nc1cccc2c1C(=O)N(c1cccc(OC(C)=O)c1)C2=O	none
CCOC(=O)N1CCN(CC(O)COc2ccc(-c3ccccc3)cc2)CC1 (stereo not given)	D1 antagonist -31
COC(=O)Cn1c(=O)c2c(nc3n2CCCN3Cc2ccccc2)n(C)c1=O	none
O=C(COC(=O)COc1ccc(Cl)cc1)NC1CCCCC1	none
COc1ccc2nc(N3CCCC3)c(C#N)cc2c1	D1 agonist 41
Cc1ccc(Cn2ccc(=O)c(OCc3c(Cl)cccc3Cl)c2C)cc1	TRHR enhancer 39
COc1cc(C(=O)Nc2nnc(C3CC3)s2)ccc1OCc1c(C)noc1C	D1 antagonist -32
O=C(Nc1ccc(Oc2cccnc2)cc1)C1CCN(Cc2cccc(Cl)c2)CC1	D1 agonist 49.4, D1 antagonist -37.0
COc1ccc(C(=O)c2sc(Nc3cccc(OC)c3)c(C(=O)Nc3cccc(C)c3C)c2N)cc1	D1 agonist 71, D1 antagonist -51
CCC1CN(C(=O)NCc2ccc(F)cc2)c2cc(Cl)ccc2O1 (stereo not given)	none
COC(=O)c1ccc(S(=O)(=O)NC(C)(C)C)n1C	D1 antagonist -37
Cc1oc2ccc(O)c(CN3CCCC3)c2c1C(=O)Nc1cccc(Cl)c1C	none
Cc1cccc(-c2nc3ccccc3c(=O)[nH]2)c1	D1 antagonist -30.4
CN(c1ccc(C(=O)N2CCCCC2)cc1)S(=O)(=O)c1ccccc1	D1 antagonist -36
CCOc1cc(C)c(S(=O)(=O)Nc2ccc3cn[nH]c3c2)cc1C	D1 agonist 33
CCCNC(=O)OCCC12CC3CC(CC(C3)C1)C2	D1 agonist 33
COc1ccc(-c2nnc(N3CCOCC3)c3ccccc23)cc1	TRHR enhancer 39
O=C(Nc1cc(Cl)ccc1Cl)c1cc(S(=O)(=O)N2CCCc3ccccc32)ccc1F	none
CCCc1cc(=O)[nH]c(-n2[nH]c3c(c2=O)CCCC3)n1	D1 agonist 67
CS(=O)(=O)Nc1ccc(-c2nc3ccccc3s2)cc1	none
COc1ccc(NC(=O)C(=O)NCCc2csc(-c3ccc(Cl)cc3)n2)cc1	none
CC(C)C(=O)OCCN=C1NS(=O)(=O)c2ccccc21	D1 antagonist -36
O=C(Cn1c(=O)oc2ccccc21)Nc1nnc(N2CCCCCC2)s1	TRHR enhancer 30
Cc1cccc(NC(=O)CSc2nc3n[nH]c(C)c3c(=N)n2-c2cccc(Cl)c2)c1	D1 antagonist -35.1
Cc1cc(OCC(=O)Nc2nnc(C3CC3)s2)ccc1C(C)C	TRHR enhancer 36
CCCS(=O)(=O)N1CCCC(C(=O)NCCc2cccc(C)c2)C1 (stereo not given)	none
COc1ccc(-c2ccc(NS(=O)(=O)c3ccc(F)c(C(F)(F)F)c3)cc2)nn1	none
CCOc1ccc(NS(=O)(=O)c2ccc(C(=O)N3CCCC(C)C3)cc2)cc1 (stereo not given)	D1 agonist 59, D1 antagonist -52
COc1cc(/C=C2\SC(=O)NC2=O)ccc1Oc1cnccn1	D1 antagonist -40.8
Cc1oc(-c2ccccc2)nc1CSc1nnc(C)n2c1cc1sccc12	none
O=C(NCc1ccco1)c1ccccc1	none
COc1ccccc1Nc1nn2c(=O)c3ccc(C(=O)NC(C)c4ccccc4)cc3nc2s1 (stereo not given)	none
O=C(Nc1cccc(C(=O)N2CCN(c3ccc(Cl)cc3)CC2)c1)c1nsc2ccccc12	none
O=C(/C=C/c1ccco1)Nc1cccc(C(=O)Nc2ccccc2C(=O)O)c1	none
Cc1ccc(-n2nc3c(=O)n(CCCC(=O)NC4CCC(C)CC4)nc(C)c3c2C)cc1 (stereo not given)	none
COc1ccc(OC)c(N=CC2=C(O)CC(C)(C)CC2=O)c1	none
CCCN1Cc2cccc(C(=O)Nc3ccc(OC)cc3OC)c2C1=O	none
O=C1CC(c2ccccc2)Sc2nc(-c3ccc(F)cc3)nn21 (stereo not given)	none
COc1ccc2cc(C(=O)N/N=C/c3sc4ccccc4c3O)ccc2c1	D1 agonist 108, TRHR ag 33
CCOc1ccc(-n2c(/C=C/c3cccc(F)c3)nc3cc(OC)c(OC)cc3c2=O)cc1	none
CCOc1ccc(N/C(SCc2cccc([N+](=O)[O-])c2)=C(/C#N)C(N)=O)cc1	none
COc1cccc(-n2nc(C(N)=O)c(O)cc2=O)c1	none
